Sampled rows, rich in hits. Any-hit rate of the full collection: about 7.5%.
ELG1 genotox: qHTS screen for small molecules that induce genotoxicity in human embryonic kidney (HEK293T) cells expressing luciferase-tagged ELG1. Potency, µM (highest dose often 46 µM), most hits filed as activators. hit rate 1.3% among 330,000. HEK293T ELG1-luciferase reporter, luminescence, 16 h. AID 504466, 2011; further: nearly all actives have a fitted effect of over 60% in size
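Step 1: seed 2,000 HEK293T ELG1-luciferase cells per well. Step 2: add compound or DMSO, incubate 16 hr at 37 °C. Step 3: ONE-Glo, 30 min at room temperature, read luminescence.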
KinaseGlo FLuc: Counterscreen for Luciferase (Kinase-Glo TM) Inhibition. hit rate 0.28% among 200,000. Potency, µM (titrated, usually from 38.3 µM), most hits filed as inhibitors. AID 1379, 2008. Luciferin 4-monooxygenase (Photuris pensylvanica), Q27757. Kinase-Glo luciferase, ATP luminescence, 8 min; further: nearly all actives have a fitted effect of over 60% in size
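Inhibition of Kinase-Glo luciferase light generation was assessed at 10 uM ATP in pH 7.2 imidazole buffer, with luminescence measured after eight minutes at ambient temperature.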
SMN2 splice enh: qHTS Assay for Enhancers of SMN2 Splice Variant Expression | HEK293 SMN2-luciferase splicing reporter, luminescence, 30-36 h | Potency, µM (titrated, usually from 46.1 µM), hits mostly activators | hit rate 2.8% among 210,000; further: nearly all actives have a fitted effect of over 55% in size
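qHTS luciferase splicing reporter: luminescence rises when SMN2 exon 7 is included in transfected HEK293 cells. Compound exposure lasted 30-36 h at 37C, with 4.5 mM final sodium butyrate as control, followed by a ONE-Glo read.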
FLuc modulator: qHTS profiling assay for firefly luciferase inhibitor/activator using purifed enzyme and Km concentrations of substrates (counterscreen for miR-21 project) | Luciferin 4-monooxygenase (Photinus pyralis), P08659 | purified FLuc, Km substrates, luminescence inhibition | AID 588342, 2011 | Potency, µM (highest dose often 57.5 µM), actives largely listed as inhibitors | hit rate 6.9% among 360,000; further: nearly all actives have a fitted effect of over 55% in size
Target sequence (P08659 whole entry, looked up): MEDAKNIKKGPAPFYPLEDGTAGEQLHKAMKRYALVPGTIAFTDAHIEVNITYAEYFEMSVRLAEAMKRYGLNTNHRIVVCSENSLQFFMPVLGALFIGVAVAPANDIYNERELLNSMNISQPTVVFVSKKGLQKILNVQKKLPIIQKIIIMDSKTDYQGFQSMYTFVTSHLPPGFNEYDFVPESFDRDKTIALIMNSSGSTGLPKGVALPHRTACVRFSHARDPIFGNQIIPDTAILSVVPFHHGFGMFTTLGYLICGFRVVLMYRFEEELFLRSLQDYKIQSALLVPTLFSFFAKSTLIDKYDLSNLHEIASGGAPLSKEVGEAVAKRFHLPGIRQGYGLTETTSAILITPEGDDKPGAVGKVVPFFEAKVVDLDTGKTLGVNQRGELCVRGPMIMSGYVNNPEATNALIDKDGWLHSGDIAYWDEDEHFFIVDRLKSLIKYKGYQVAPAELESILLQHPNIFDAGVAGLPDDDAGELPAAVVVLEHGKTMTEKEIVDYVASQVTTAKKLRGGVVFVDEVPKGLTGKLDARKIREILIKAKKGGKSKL
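Biochemical qHTS of compounds, final roughly 60 µM downward over six points, against 10 nM purified firefly luciferase using Km concentrations of substrates (10 uM D-luciferin, 10 uM ATP) in Tris acetate pH 7.5 buffer; luminescence output.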
NPC1 promoter act: qHTS Assay for NPC1 Promoter Activators. Huh7 NPC1 promoter luciferase reporter, 24 h. Potency, µM (series often up to 9.22 µM), most hits filed as activators. hit rate 2.4% among 320,000; further: nearly all actives have a fitted effect of over 60% in size
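Huh7 cells stably carrying NPC1 promoter–luciferase, plated in Opti-MEM with 10% FBS for 2 h, were exposed to compound in DMSO for 24 h at 37 °C; luciferase reagent was added for 10 min and luminescence read.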
Rab9 prom act: qHTS Assay for Rab9 Promoter Activators. Huh7 Rab9 promoter-luciferase reporter, luminescence, 24 h. Potency, µM (series often up to 9.22 µM), usual class: activators. hit rate 2.8% among 320,000; further: nearly all actives have a fitted effect of over 60% in size
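Luciferase signal after 10 min detection reagent at ambient indicates Rab9 promoter upregulation; stably transfected Huh7 cells were treated 24 h with compound in DMSO at 37 °C, 5% CO2.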
A number is an active result; n = inactive; u = inconclusive; x = no result given; [ ] = remark or other dose. The call rests on the fitted dose curve; in most records, active means well fitted curve in the direction sought with a large enough effect; inconclusive means small, poorly fitted or top-dose-only effect, or another doubt; inactive means no such curve, though single readings can be large; an effect the other way counts as inactive or inconclusive.

SMILES	ELG1 genotox	KinaseGlo FLuc	SMN2 splice enh	FLuc modulator	NPC1 promoter act	Rab9 prom act
CCN(CC)C(=O)COC(=O)c1cc(-c2ccc(OC)cc2)nc2ccccc12	n	n	n	7.57µM	n	n
COCCN(Cc1nc2ccccc2c(=O)[nH]1)C(=O)COc1ccccc1-c1ccccc1	n	x	x	n	n	n
O=C(/C=C/c1cccs1)Nc1ccc([N+](=O)[O-])cc1	n	n	u	u	n	u
O=C(Cn1cc(C(F)(F)F)ccc1=O)N/N=C/c1ccccc1	n	n	n	n	n	n
CNS(=O)(=O)c1cc(NC(C)=O)c(C)cc1C	n	n	n	n	n	n
Nc1c(-c2ccccc2)cnn1-c1ccccc1	u	x	x	11µM	3.2µM	3.5µM
Cc1ccc(Cl)cc1Nc1nc(-c2sc(NC(=O)c3ccccc3)nc2C)cs1	n	n	n	n	n	n
Cc1cc(S(=O)(=O)Nc2ccc3c(c2)n(C)c(=O)n3C)ccc1F	u	n	n	n	n	n
CC(NS(=O)(=O)c1cccc(Cl)c1)C(=O)Nc1ccc(-c2nc3ccccc3s2)cc1 (configuration not stated)	u	n	20µM	17µM	u	2.8µM
CN(C)c1ccc(CNC(=O)C2(C)C=CCN2C(=O)c2ccccc2)cc1 (configuration not stated)	x	n	16µM	x	x	x
COc1ccc(NC(=O)c2cc([N+](=O)[O-])ccc2O)cc1	u	7.9µM	x	0.13µM	0.002µM	0.0003µM
Clc1ccc2c(c1)-n1cc(-c3ccccc3)nc1CO2	x	x	u	21µM	x	x
O=C(Nc1ccc(Cl)cc1)Nc1ccccc1Sc1ncc([N+](=O)[O-])s1	u	x	x	12µM	u	u
Cc1cc(/C=N/NC(=O)c2ccc(CN3CCOCC3)cc2)c(C)n1-c1ccccc1	u	n	n	6.7µM	n	n
Nc1cc(N)cc(C(=O)OCC(=O)Nc2cc(S(=O)(=O)N3CCCCC3)ccc2Cl)c1	n	n	n	17µM	n	n
Cc1ccc(-c2nc(C)c(C(=O)O)s2)cc1	u	n	x	4.8µM	n	u
O=C(C1CCN(S(=O)(=O)c2cccs2)CC1)N1CCCCC1	u	x	x	4.3µM	3.5µM	u
CC(=O)c1sc(NC(=O)c2ccco2)nc1-c1ccccc1	15µM	n	n	11µM	u	u
CC(C)Oc1ccc(/C=N/NC(N)=S)cc1	n	n	u	15.1µM	u	u
Cc1ccc(-c2noc(-c3cc(-c4ccc(F)cc4)n[nH]3)n2)cc1	x	x	x	n	x	x
CCC1CCCCN1CCCNC(=O)CSc1nc2nc(C)c(Cc3ccc(C)cc3)c(C)n2n1 (configuration not stated)	n	x	x	n	n	n
COc1ccc(Cl)c2sc(N3CCN(C(C)=O)CC3)nc12	n	x	x	n	n	n
Clc1ccc(SCc2cn3ccccc3n2)cc1	u	n	11.2µM	9.53µM	u	2.51µM
CCOC(=O)CSc1nc(-c2ccncc2)ccc1C#N	u	n	1.1µM	u	1.3µM	0.4µM
C=C(C)Cn1c(CN(C)Cc2ccccc2)nc2c1c(=O)n(C)c(=O)n2C	n	x	x	n	n	n
SMILES	ELG1 genotox	KinaseGlo FLuc	SMN2 splice enh	FLuc modulator	NPC1 promoter act	Rab9 prom act
Cc1ccc(CSCC(=O)Nc2ccccc2C(=O)O)cc1	n	x	x	12µM	3.5µM	2.8µM
C(=C\c1ccccc1)/CSc1ccccn1	n	n	n	12µM	u	3.5µM
O=C(Nc1ccc(Cl)c(Cl)c1)N1CCC(N2CCCCC2)CC1	n	n	n	n	n	n
CN1CCN(CCCOc2ccc(-c3ccccc3)cc2)CC1	u	x	x	19µM	2.82µM	u
Nc1ccc(C(=O)N/N=C/c2cn(Cc3cccc(F)c3)c3ccccc23)cc1	n	x	x	23.9µM	n	n
COc1ccc(C2=Nc3ccccc3N(CC(=O)Nc3cccc(C(C)=O)c3)C(=O)C2)cc1	x	x	x	n	x	x
CC(C)n1nnnc1SCC(=O)N(C)C1CCS(=O)(=O)C1 (configuration not stated)	n	x	x	x	x	x
c1ccc(-c2noc(CSc3nc4ccccc4o3)n2)cc1	n	x	x	u	n	n
O=C(Nc1ccccc1)c1cc(-c2ccccc2Cl)no1	u	n	u	0.76µM	u	n
Cc1ccc(-c2nc(C)c(CCNC(=O)c3ccco3)s2)cc1	x	x	x	17µM	x	x
COC(=O)C(Cc1ccc(O)cc1)N1Cc2ccccc2C1=O (configuration not stated)	u	x	x	15µM	4µM	1.8µM
O=C(Nc1nnc(S(=O)(=O)N2CCCCCC2)s1)c1ccccc1	n	x	x	6.7µM	u	4µM
N#Cc1ccc(CN2CCN(C(=O)c3ccc(S(=O)(=O)NCc4ccco4)cc3)CC2)cc1	n	x	x	n	n	n
O=C(O)c1cc(N/N=C/c2ccc(-c3ccc(F)cc3)o2)ccc1Cl	u	x	x	9.5µM	u	u
Cc1ccc(S(=O)(=O)Nc2ccc(-c3ccc(N4CCCCCC4)nn3)cc2)c(C)c1	x	x	x	n	x	x

Assay outcomes (PubChem)
